Compounds with a hit are over-represented: about 2.6% of the library has one in this group of screens.
HIF-2a inh – blocks HIF-2a reporter activity. 786-0 RCC cells HIF-2a reporter, luciferase luminescence, overnight. inhibition, % at 18.8 µM. 360,000 tested, 0.72% active. AID 624352;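 active means inhibition of the luminescence signal of 40% or more relative to plate controls, in a single-dose primary screen at 18.75 µM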
Shn3 3UTR inh – Schnurri-3 reporter inhibition in Clone20 osteoblasts | Clone20 osteoblast Shn3 3'UTR firefly luciferase, 24 h | inhibition, % at 12.5 µM | 360,000 tested, 0.52% active | AID 588674;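 active means mean inhibition of at least 75% with every replicate also reaching 75%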
Peg3 promoter – reduces Peg3 promoter-driven luciferase expression in HeLa; HeLa PEG-Prom luciferase reporter, luminescence, overnight; inhibition, % at 20 µM; 360,000 tested, 1.7% active;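 active means inhibition of at least 50% at 20 µM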
KKLEB tox – counter-screen for CF NF-kB inhibitors: cytotoxicity. 360,000 tested, 0.36% active. KKLEB CF airway cells viability, ATPlite luminescence, overnight; active compounds read low; cells stimulated with P. aeruginosa culture filtrate. activity change (cytotoxicity), % at 5 µM;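 active means corrected activity change at or below -50% at 5 µM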
CF NFkB block – inhibitors of cystic fibrosis induced NF-kB. KKLEB NF-kB-GFP reporter, PAF-induced, GFP fluorescence overnight. AID 588850. 360,000 tested, 0.86% active. inhibition, % at 5 µM;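 active means at least 50% inhibition at 5 µM, scaled per plate between neutral and stimulator controls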;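 further: PAF is a Pseudomonas aeruginosa culture filtrate used as stimulus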
Hits are given with their value; – = inactive; · = no result given; ! = not active in a repeat.

SMILES | HIF-2a inh | Shn3 3UTR inh | Peg3 promoter | KKLEB tox | CF NFkB block
Cc1ccc(NC(=O)COC(=O)CCc2nc3ccccc3c(=O)[nH]2)cc1Cl | – | – | – | – | –
c1ccc(-c2cc3ccccc3[nH]2)cc1 | – | – | – | -94 | –
COC(=O)c1c(-c2cccc3ccccc23)csc1NC(=O)Cc1ccc(OC)c(OC)c1 | – | 87 | – | – | –
COc1ccc(S(=O)(=O)N2CCCCCC2)cc1C(=O)OCc1cccc(OC)c1OC | – | – | 51 | – | –
O=C(COc1ccccc1)NCC(=O)Nc1ccncc1 | – | – | – | – | –
CC(C)Cn1c(N)c(C(=O)COC(=O)c2cnc(Cl)c(Cl)c2)c(=O)n(C)c1=O | – | – | 74.2 | – | –
O/N=C\c1ccc(-c2ccccc2)o1 | – | – | – | – | –
Cc1ccc(CS/C(Nc2ccccc2C)=C(\C#N)C(=O)NCc2ccco2)c(C)c1 | – | – | 50.9 | – | –
COc1ccccc1-n1c(-c2ccccc2)c[n+]2c1CCc1ccccc1-2 | – | 90! | – | – | –
CCN(Cc1ccccc1)S(=O)(=O)c1ccc(C(=O)N(CCCN(C)C)c2nc3cc(C)cc(C)c3s2)cc1 | – | – | 100 | – | –
CC1(C)CC(=O)C2=C(C1)Oc1nc3ccccc3cc1C2C(C#N)C#N (stereo not drawn) | – | – | 58.2 | – | 64.2
COCc1nc2ccccc2n1Cc1ccccc1 | – | – | – | – | –
N#CC(C#N)=NNc1ccc([N+](=O)[O-])cc1 | – | – | – | – | 56.7
COc1cc2c(c(OC)c1OC)-c1ccc(OC)c(=O)cc1[C@@H](NC(C)=O)CC2 | – | – | – | – | –
COc1cc([N+](=O)[O-])cc(/C=C2/SC(=S)N(Cc3ccccc3)C2=O)c1O | – | – | 51 | – | –
Cc1cc(C)c2c(c1)/C(=N/Nc1ccc(S(N)(=O)=O)cc1[N+](=O)[O-])CCC2 | – | – | 61.2 | – | –
COc1ccc(Cc2c(-c3cccc(Cl)c3)nc3ccc(Cl)cn23)c(C)c1 | – | – | – | – | –
COCCNc1nc(-c2cc(-c3ccc(Cl)cc3)on2)cc(C(C)C)n1 | – | – | – | – | –
O=C(CCC1CCCN(C(=O)Cn2cnnn2)C1)NCc1ccccc1F (stereo not drawn) | – | – | – | – | –
COC(=O)c1ccc(C(=O)NN)cc1 | – | – | – | – | –
Cc1ccccc1Cn1cc(NC(=O)c2cc(-c3cccs3)on2)cn1 | – | – | – | -53.6 | –
Cc1ccc(O)c(-c2cc(C(=O)Nc3ccc(S(=O)(=O)N4CC(C)OC(C)C4)cc3)[nH]n2)c1 (stereo not drawn) | – | – | 54.5 | – | –
CCN(CC)S(=O)(=O)c1ccc(N2CCOCC2)c(NC(=O)c2cc(-c3ccccn3)nc3ccccc23)c1 | – | – | 62 | -89 | 97
Cc1ccc(S(=O)(=O)O/N=C2\CCCc3ccccc32)cc1 | – | – | – | – | –
COc1cc(C(CCN2CCCCC2)c2c(OC)cc(OC)c3c(-c4ccccc4)cc(=O)oc23)cc(OC)c1OC (stereo not drawn) | – | – | 78 | – | –
SMILES | HIF-2a inh | Shn3 3UTR inh | Peg3 promoter | KKLEB tox | CF NFkB block
CCc1nnc(NC(=O)CSc2nnc(CNc3ccc(F)cc3)n2C2CCCCC2)s1 | – | – | – | – | –
CCCCCCSc1cccc(-c2nc3cc(C)ccn3c2NCc2ccccc2)c1 | – | – | – | – | –
Cc1cccc(C)c1NC(=O)CN(C)C(=O)c1cccc(S(=O)(=O)N2CCN(c3ccc(F)cc3)CC2)c1 | – | – | – | – | –
COc1ccc(-c2cc3ccccc3[nH]2)cc1 | – | – | – | – | –
NC(=O)/C=C/C(=O)Nc1ccc(Cl)cc1 | – | – | 63 | – | –
C=CCn1c(SCC(=O)Nc2sccc2C(N)=O)nc2ccc(Cl)cc2c1=O | – | – | 52.0 | – | –
COc1cc2[nH]c(=O)n(CCCCCC(=O)N3CCN(c4ccccc4)CC3)c(=O)c2cc1OC | – | – | 58 | – | –
COC(=O)[C@]12CCCCC=C1N(Cc1ccc(Cl)cc1Cl)C(=O)[C@H](CC(=O)N1CCCC1)C2 | – | · | · | · | ·
